Assay outcomes deposited in PubChem by National Center for Advancing Translational Sciences (NCATS).
Shiga toxin inh = A qHTS for Small Molecule Inhibitors of Shiga Toxin; actives 9.2% (n = 290,000); inhibition, % at 38.7 µM; Vero cells, Shiga toxin protein synthesis inhibition reporter; in the data active means inhibition mostly above about 28%, no sharp cut-off; inactive means mostly below about 43%; further: 0% is about no effect
Sm TGR inh = qHTS Assay for the Inhibitors of Schistosoma Mansoni Peroxiredoxins | Schistosoma mansoni thioredoxin glutathione reductase (TGR), Q962Y6 | purified TGR, DTNB reduction, TNB absorbance 405 nm | Potency, µM (highest dose often 114 µM), for inactives: at the top dose activity change, negative = inhibition, usual class: inhibitors | actives 3% (n = 360,000); active means well fitted inhibition curve with a large enough effect; inconclusive means small, poorly fitted or top-dose-only effect; inactive means no such curve, though single readings can be large or run the other way; further: potency means the concentration at half of the fitted maximal effect; on the % scale 0 is the no-effect control and ±100 the full control effect; nearly all actives have a fitted effect of over 60% in size
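First, TGR (20 nM dispensed) and NADPH were mixed with compound. Second, a 15 min room-temperature incubation followed. Third, further NADPH and then DTNB were added to start the reaction. Finally, TNB absorbance was monitored kinetically.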
CHX counter = Cycloheximide Counterscreen for Small Molecule Inhibitors of Shiga Toxin; cell reporter, cycloheximide protein synthesis inhibition counterscreen; max response, %; actives 12% (n = 300,000); in the data active means max response mostly above about 13%, no sharp cut-off; inactive means mostly below about 14%; further: read at 38.3 µM for the half of the compounds with a filed dose; 0% is about no effect
FMDV antiviral = High Throughput Screening for Foot and Mouth Disease Virus Antivirals; FMDV antiviral cell-based qHTS; Potency, µM (series often up to 57.9 µM), inactives show at the highest dose activity change, negative = inhibition, usual class: inhibitors; actives 1.2% (n = 410,000); AID 1159524, 2015; calls by dose curve; tested in HEK293T cells; further: read-out not given here; potency means the concentration at half of the fitted maximal effect; on the % scale 0 is the no-effect control and ±100 the full control effect; nearly all actives have a fitted effect of over 45% in size
* marks the source's active call; other numbers are inactive results; ? = inconclusive; / = not tested or not shown. Compounds with a hit are over-represented: about 12% of the library has one in this group of screens.

SMILES | Shiga toxin inh | Sm TGR inh | CHX counter | FMDV antiviral
CN(C)C(=O)c1cccc(-c2cnc3c(NC=O)cc(-c4cccc(C(F)(F)F)c4)cn23)c1 | / | / | / | 32µM*
Cc1nn(C)c(=O)n1-c1ccc(OCc2ccccc2)cc1 | 89* | -8% | 44* | 39%
COc1ccc(OCC(=O)NC2CC(=O)N(c3ccc4c(c3)OCCO4)C2)cc1 (centres undefined) | / | 2% | / | 0%
NS(=O)(=O)c1ccc(CNC(=O)/C=C/c2c(F)cccc2Cl)cc1 | 12 | / | -4 | 16%
O=C(c1cc2ccccc2o1)N(Cc1ccco1)Cc1cccs1 | / | 32µM* | / | -15%
Cc1c(NC(=O)Nc2ccccc2C(F)(F)F)sc2nc3n(c(=O)c12)CCC(C)CC3 (centres undefined) | / | 6% | / | -18%
O=c1c(-c2cccs2)nc2cnc(N3CCOCC3)nc2n1CCc1ccccc1 | / | / | / | -8%
O=C1O/C(=C/c2ccccc2)N=C1c1ccccc1 | 11 | -8% | -1 | 18%
Cc1c(C(=O)OCCOC(C)C)[nH]c2c1C(=O)CC(c1ccco1)C2 (centres undefined) | -15 | ? | -3 | 0%
COc1ccc(-c2cc(C(F)(F)F)n3nc(C(=O)OC(C)C)cc3n2)cc1 | / | -2% | / | -23%
COc1ccc(-n2nc(C(=O)NCC(=O)N3CCC4(CC3)OCCO4)c3ccccc3c2=O)cc1 | 25 | -12% | 10 | 11%
CCOc1ccc(-c2n[nH]c(C(=O)NN)c2C)cc1 | 95* | -7% | 32* | 38%
CC(C)CN1CCC(=O)N(CCSc2ccccc2)CC1 | 37* | -12% | 39* | 0%
COC(=O)c1cnn(-c2cc(Oc3ccccc3)ncn2)c1N | 27 | -25% | 23* | 55%
Cc1ccc2nc(SCC(=O)N3CCCC3)[nH]c2c1 | 92 | -1% | 22* | 9%
CC(C)C(=O)N1CCN(c2ccc(NC(=O)c3ccc([N+](=O)[O-])o3)cc2)CC1 | 53 | ? | 40* | -21%
COc1ccc(/C=N/NC(=O)c2cccc(Br)c2)cc1COc1ccccn1 | 11 | -3% | 14* | -2%
C=CCOc1c(Cl)cc(CNc2ccc(N(C)C)cc2)cc1OC | 85 | 18µM* | 42* | -17%
Nc1nonc1C(=O)N/N=C/c1ccc([N+](=O)[O-])o1 | 76* | 20µM* | 44* | -30%
C=CCNC(=O)/C(C#N)=C/c1ccc(OS(=O)(=O)c2ccc(C)cc2)c(OC)c1 | 21 | -3% | 1 | 20µM*
Cc1nc(-c2ccc(Cl)cc2)sc1C1(C)CC(c2cccnc2)=NO1 (centres undefined) | 80* | 7% | 112* | 5%
Nc1ccc(C(=O)OCc2nc3cc4ccccc4cc3[nH]2)cc1 | 48* | -12% | 14 | 20%
COc1ccccc1N1CCN(C(=O)c2cc(-c3ccccc3)on2)CC1 | 15 | 12% | -1 | -4%
O=C(CSc1nc2ncc(Cl)cc2[nH]1)c1ccc2c(c1)OCO2 | 6 | -2% | -2 | 50%
Cc1ccc(-n2ncc3c(NCc4ccccc4)ncnc32)cc1 | 103* | -9% | 111* | 9%
SMILES | Shiga toxin inh | Sm TGR inh | CHX counter | FMDV antiviral
CCOc1ccc(NC(=O)Cn2c(=O)n(Cc3ccc4c(c3)OCO4)c(=O)c3ccc(C(=O)NC4CCCCC4)cc32)cc1 | / | -10% | / | 4%
COc1ccc(N/C=C2/CCCCC2=O)cc1 | 129* | 40µM* | 78* | 28%
Nc1ccc(C(=O)OCC(=O)N2CCOCC2)cc1[N+](=O)[O-] | 57* | -13% | 31* | 50%
CC(C)NC(=O)/C(=C/c1ccco1)c1ccccc1 | -19 | ? | -2 | 0%
Cn1c2ccccc2c(=O)c2cc(C#CC3(O)CCCCC3)ccc21 | 56* | -35% | 27* | 25µM*
O=C(CCCn1c(=O)c2sccc2n(Cc2ccc(F)cc2Cl)c1=O)NCc1ccc2c(c1)OCO2 | / | 1% | / | -16%
Cc1ccnc(NC(=O)C2(c3cccs3)CCOCC2)c1 | -13 | -4% | -2 | -14%
CSc1nc(-c2ccccc2)nn1C(=O)c1ccc(C)cc1 | 65 | -13% | 15* | 5%
COc1ccc(N2CCN(C(=O)CN3C(=O)CSc4c3c(C)nn4-c3ccccc3)CC2)cc1 | / | 0% | / | -26%
O=C(CCC1CCCCC1=O)c1ccccc1 (centres undefined) | 33 | 7% | 18 | 51%
Nc1nnc2c(n1)CCCC2 | -3 | 32µM* | -4 | -22%
O=C(N[C@H]1CCC(=O)N([C@H](CSc2ccc(Br)cc2)Cc2ccccc2)CC1)OCc1ccccc1 | / | / | / | -8%
COc1ccc(NC(=O)CC2(CC(=O)N3CCOCC3)CCCC2)cc1Cl | / | -7% | / | -8%
CC1(CCl)N([O-])C2=C(CCCC2)[N+]1=O (centres undefined) | 23 | 40µM* | 14* | -17%
O=C(Nc1ccc(Cl)cc1)Nc1nnc(CSCc2ccccc2)s1 | -1 | 2% | -5 | 0%
